Bioassay records from PubChem.
HT1080 IDH1KD tx – HT-1080 IDH1 knockdown cell toxicity (counter line). 360,000 tested, 2% active. HT-1080 IDH1 knockdown viability, ATP luminescence, 48 h. AID 686971. Potency, µM (doses to about 46.1 µM), without a hit: at the top dose activity, negative = toxicity, usual class: cytotoxic;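 also: 0% = DMSO wells and -100% = cell-free medium wells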
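Using the IDH1-knockdown HT-1080 line run in the same batch and compound series as the NT line, viability after 48 h at 37 °C was determined by CellTiter-Glo luminescence and expressed as % activity.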
S2 tox – cell viability loss in ATXN counter-screen; Potency, µM (top dose mostly 56.7 µM), hits mostly cytotoxic; S2 cells (HEK-293 line with an ATXN2-luciferase reporter) viability, CellTiter-Fluor protease fluorescence, 24 h; 400,000 tested, 0.49% active; also: nearly all actives have a fitted effect of over 40% in size
HT1080NT lethal – kills 2HG-producing HT-1080-NT fibrosarcoma cells; HT-1080-NT fibrosarcoma viability, CellTiter-Glo ATP luminescence, 48 h; Potency, µM (doses to about 46.1 µM), without a hit: at the highest dose activity, negative = less viability, hits mostly cytotoxic; 360,000 tested, 1.6% active; AID 686970;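 also: NT is the 2HG producing partner of a matched IDH1 knockdown line; 0% = DMSO-treated cells and -100% = media-only wells without cells; nearly all actives have a fitted effect of over 55% in size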
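HT-1080-NT fibrosarcoma cells (2HG-overproducing), 750 cells/well in RPMI with 5% FBS, dosed after 2 h and incubated 48 h at 37C. CellTiter-Glo luminescence normalized to DMSO and no-cell wells; concentration-response curves fitted and classed.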
KB-3-1 cytotox – kills parental KB-3-1 adenocarcinoma cells; KB-3-1 viability, CellTiter-Glo ATP luminescence, 72 h; Potency, µM (doses to about 46.1 µM), usual class: cytotoxic; 400,000 tested, 1.4% active; also: % is scaled to controls: 0 for no effect and ±100 for the full control effect; nearly all actives have a fitted effect of over 60% in size
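Luminescent ATP read-out (CellTiter-Glo) measures survival of drug-naive KB-3-1 cells after 72 h compound exposure at 37 °C. Titration series was screened from lowest to highest concentration, with DMSO vehicle plates as background controls.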
KB-V1 cytotox – KB-V1 MDR subline cytotoxicity. KB-V1 MDR cells viability, CellTiter-Glo, 72 h. Potency, µM (top dose mostly 46.1 µM), actives largely listed as cytotoxic. 400,000 tested, 3.4% active; also: % is scaled to controls: 0 for no effect and ±100 for the full control effect; nearly all actives have a fitted effect of over 60% in size
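Luminescent ATP read-out (CellTiter-Glo, 10 min) measures survival of drug-selected KB-V1 MDR cells after 72 h, 37 degrees C compound exposure. Medium: phenol-red-free DMEM, 10% FBS. Values from fitted concentration-response curves.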
ATXN2 expr inh – inhibitors of ATXN2 expression; HEK-293 ATXN2-luciferase reporter, luminescence, 24 h; Potency, µM (titrated, usually from 57 µM), for inactives: at the top dose activity change, negative = inhibition, most hits filed as inhibitors; 360,000 tested, 0.72% active; AID 1745845; also: % is scaled to controls: 0 for no effect and ±100 for the full control effect; nearly all actives have a fitted effect of over 55% in size
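ATXN2-luciferase reporter cells (luciferase flanked by upstream and downstream ATXN2 gene portions) were treated 24 h at 37 °C with compounds at up to 57 uM. SteadyGlo luminescence gave expression; GF-AFC fluorescence gave viability.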
* marks the source's active call; other numbers are inactive results; i = inactive; ? = inconclusive; · = no result given; [ ] = dose if it differs, or a comment. Only some compounds are listed: those with a hit (about 6.2% of all), similar ones and a draw of the others. Calls follow the shape of the dose curve; as a rule, active = well fitted curve in the direction sought with a large enough effect; inconclusive = small, poorly fitted or top-dose-only effect, or another doubt; inactive = no such curve, though single readings can be large; an effect the other way counts as inactive or inconclusive. Potency is read from the fitted curve at half-maximal effect.

SMILES	HT1080 IDH1KD tx	S2 tox	HT1080NT lethal	KB-3-1 cytotox	KB-V1 cytotox	ATXN2 expr inh
COc1ccc(CN2C(=O)NC(=O)/C(=C\c3ccco3)C2=O)cc1	-8.4%	i	-10.6%	i	i	-12.2%
CC1=CC2OC3CC4OC(=O)C=CC=CC(C(C)O)OCC(O)C(C)CC(=O)OCC2(CC1O)C4(C)C31CO1 (stereo not drawn)	·	?	0.0461µM*	0.0092µM*	?	-68.7%
CC(=NCCc1c[nH]c2ccccc12)c1c(O)n(Cc2ccccc2)c(=O)[nH]c1=O	?	i	-26.9%	i	11.6µM*	?
Cc1nc2cc(-c3cccc(F)c3)nn2c(C)c1CCC(=O)N1CCC2(CC1)OCCO2	15.4%	i	3.0%	i	?	?
C[C@H]1CN([C@@H](C)CO)C(=O)c2cc(NC(=O)Nc3cccc4ccccc34)ccc2O[C@@H]1CN(C)Cc1ccc(-c2ccccc2)cc1	-1.1%	?	-29.8%	i	?	-10.7%
O=C(Nc1cc(C(F)(F)F)cc(C(F)(F)F)c1)c1cccn(Cc2ccccc2Cl)c1=O	·	i	·	?	?	4.2%
CC(C)(C)c1nc(N2CCN(C(=O)c3ccco3)CC2)c2nnn(Cc3ccccc3Cl)c2n1	-1.8%	i	-1.1%	i	11.6µM*	-32.0%
O=[N+]([O-])c1c(Cl)c(Cl)c(Cl)c(Cl)c1Cl	·	i	·	i	i	2.1%
O=C(O)C(=O)c1cn(Cc2ccccc2)c2ccc(-c3ccc(OC(F)(F)F)cc3)cc12	·	·	·	·	·	-7.1%
CCN1CCN(c2nc3ccccc3s2)CC1	5.3%	i	3.4%	i	i	-0.3%
CCCOP(=O)(OCCC)C(Nc1cccc(C(F)(F)F)c1)c1ccc(C)cc1 (stereo not drawn)	?	i	?	?	11.6µM*	-16.1%
CCOC(=O)[C@]12Cc3ccccc3[C@H]1N(Cc1ccccc1)C(=O)c1ccccc12	6.6%	?	10.1%	i	?	?
CN1Cc2cccnc2N(C)Cc2cc(Cl)ccc21	-5.3%	?	-0.6%	?	16.4µM*	?
O=C(c1cc(C(=O)NCc2ccccc2)c(=O)n(Cc2ccccc2)c1)c1cc(Br)ccc1O	?	i	-3.9%	?	2.31µM*	-6.3%
Cc1ccc(O)c(C(=O)c2cc(C(=O)NCc3ccccc3)c(=O)n(Cc3ccccc3)c2)c1	-10.0%	i	-9.6%	i	i	-7.2%
CCOC(=O)[C@]12Cc3ccccc3[C@H]1N(CCC(=O)OC)C(=O)c1ccccc12	?	?	?	5.17µM*	5.17µM*	-13.7%
OC(c1ccccc1)(c1ccc(Cl)cc1)C1CN2CCC1CC2 (stereo not drawn)	16.4µM*	i	?	?	?	-13.2%
Cc1cc(-n2c(/C=C/c3cccs3)nc3ccccc3c2=O)ccc1Br	·	·	·	i	i	·
CN(C)C(=O)Oc1ccc(-c2cn3cc(C(F)(F)F)ccc3n2)cc1	22.7%	i	2.6%	i	i	58.0%
Cn1c(=O)oc2cc(S(=O)(=O)N3CCc4ccccc43)ccc21	?	i	-14.8%	?	?	-19.4%
CN(C)C(=O)Oc1cccc(-c2cn3cc(Cl)ccc3n2)c1	-0.9%	?	8.3%	i	13µM*	61.3%
Cc1ccc(-n2c(O)c(C=NCCN3CCOCC3)c(=O)[nH]c2=O)cc1	9.1%	i	?	i	?	2.5%
COc1ccc(-n2nnnc2C(c2ccccc2)N2CCC3(CC2)C(=O)NCN3c2ccccc2)cc1 (stereo not drawn)	?	?	?	?	i	-37.7%
CC1=CC2/C=C(\C)CCC(O)C(O)/C=C/C(=O)C23C(=O)NC(CC(C)C)C3C1C (stereo not drawn)	7.31µM*	·	11.6µM*	4.61µM*	?	?
OCCN(CCO)CCO	·	i	·	·	·	·
SMILES	HT1080 IDH1KD tx	S2 tox	HT1080NT lethal	KB-3-1 cytotox	KB-V1 cytotox	ATXN2 expr inh
CCCCCCCSc1cc(OC)c(CCNC)cc1OC	-11.1%[9.24 µM]	?	23.1µM*	?	18.4µM*	?
CCC(c1nnnn1-c1ccc(OC)cc1)N1CCC(n2c(=O)[nH]c3ccccc32)CC1 (stereo not drawn)	2.5%	i	1.4%	i	i	-3.8%
CCOC(=O)c1c(C)c(C(=O)Nc2cc(OC)ccc2OC)c(C)n1CC	7.08µM*	i	7.08µM*	i	i	-13.0%
c1ccc(CCN2CCCCC2)cc1	·	·	·	i	i	·
COc1cc(NC(=O)c2cc3cc4ccc(C)cc4nc3o2)cc(OC)c1OC	·	?	·	i	i	?
O=c1[nH]c(=O)n(-c2ccccc2)c(O)c1/C=C1/C(c2ccccc2)=Nc2ccccc21	2.06µM*	i	4.11µM*	3.26µM*	2.91µM*	14.6%
CC(O)C1C=CC=CC(=O)OC2CC3OC4C5OC5(C)CCC4(COC(=O)C4OC4(C)C(O)CO1)C2(C)C31CO1 (stereo not drawn)	·	0.0067µM*	?	0.206µM*	10.3µM*	?
COc1ccc(NC2=CC(=O)CC(c3ccccc3)C2)c(OC)c1 (stereo not drawn)	2.51µM*	i	3.55µM*	?	2.59µM*	26.0%
CCCCCCn1c(N)c(C(=O)NCCN2CCOCC2)c2nc3ccccc3nc21	?	i	?	?	?	-15.4%
CCn1c(C)c(C(=O)NCCc2ccccc2)c2cc(OC)ccc21	-11.5%	i	-1.1%	i	i	4.7%
CCOC(=O)c1c(C)n(Cc2ccccc2)c2ccc(O)cc12	-20.4%	i	-14.1%	i	10.3µM*	4.5%
CCCCCn1c(N)c(C(=O)NCc2cccs2)c2nc3ccccc3nc21	?	i	?	?	13µM*	-16.8%
CCCCn1c(N)c(C(=O)OCCOC)c2nc3ccccc3nc21	15.7%	·	14.2%	i	?	-28.1%
COc1ccccc1NS(=O)(=O)c1cc(NC(=O)c2ccc(Cl)nc2)ccc1N1CCCC1	-3.9%	?	-1.6%	i	4.11µM*	-30.7%
O=c1[nH]c(=S)n(CCC2=CCCCC2)c(O)c1C=NC1CCN(Cc2ccccc2)CC1	-4.3%	i	-5.2%	?	5.8µM*	-23.3%
Cn1c(CCCC(=O)O)nc2cc(N(CCCl)CCCl)ccc21	·	i	·	·	·	?
